Values joined by “and” are separate entries in the source; they are usually repeats but may differ in a detail not shown here. Equal values may be shown once. Among all 220,000 compounds or so, about 910 (0.41%) were called active.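 Rule for the calls: active = primary inhibition above the hit cutoff, then over 50% inhibition at one or more dose response concentrations (cut at about 23% in these data, passing the limit was not always enough); inconclusive = conflicting primary data, or primary hits not chosen for dose response; inactive = low primary inhibition, or under 50% at every dose.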 Only a selection was taken, and actives are over-represented in it overall. Entries with a potency or affinity are not part of this list.
Each compound was assayed against Aminopeptidase N (Plasmodium falciparum (isolate 3D7)) (UniProt O96935) (assay: malaria alanyl aminopeptidase activity blockers – biochemical, fluorogenic H-Leu-NHMec substrate, 1536-well (AID 1445;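 note: plate controls were DMSO full reaction for no effect and no enzyme background for full effect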)). Conditions: recombinant M1AAP, H-Leu-NHMec fluorogenic kinetic assay; at 30 µM, hits give high values unless noted.
Aminopeptidase N (Plasmodium falciparum (isolate 3D7)), sequence (O96935 whole entry, looked up): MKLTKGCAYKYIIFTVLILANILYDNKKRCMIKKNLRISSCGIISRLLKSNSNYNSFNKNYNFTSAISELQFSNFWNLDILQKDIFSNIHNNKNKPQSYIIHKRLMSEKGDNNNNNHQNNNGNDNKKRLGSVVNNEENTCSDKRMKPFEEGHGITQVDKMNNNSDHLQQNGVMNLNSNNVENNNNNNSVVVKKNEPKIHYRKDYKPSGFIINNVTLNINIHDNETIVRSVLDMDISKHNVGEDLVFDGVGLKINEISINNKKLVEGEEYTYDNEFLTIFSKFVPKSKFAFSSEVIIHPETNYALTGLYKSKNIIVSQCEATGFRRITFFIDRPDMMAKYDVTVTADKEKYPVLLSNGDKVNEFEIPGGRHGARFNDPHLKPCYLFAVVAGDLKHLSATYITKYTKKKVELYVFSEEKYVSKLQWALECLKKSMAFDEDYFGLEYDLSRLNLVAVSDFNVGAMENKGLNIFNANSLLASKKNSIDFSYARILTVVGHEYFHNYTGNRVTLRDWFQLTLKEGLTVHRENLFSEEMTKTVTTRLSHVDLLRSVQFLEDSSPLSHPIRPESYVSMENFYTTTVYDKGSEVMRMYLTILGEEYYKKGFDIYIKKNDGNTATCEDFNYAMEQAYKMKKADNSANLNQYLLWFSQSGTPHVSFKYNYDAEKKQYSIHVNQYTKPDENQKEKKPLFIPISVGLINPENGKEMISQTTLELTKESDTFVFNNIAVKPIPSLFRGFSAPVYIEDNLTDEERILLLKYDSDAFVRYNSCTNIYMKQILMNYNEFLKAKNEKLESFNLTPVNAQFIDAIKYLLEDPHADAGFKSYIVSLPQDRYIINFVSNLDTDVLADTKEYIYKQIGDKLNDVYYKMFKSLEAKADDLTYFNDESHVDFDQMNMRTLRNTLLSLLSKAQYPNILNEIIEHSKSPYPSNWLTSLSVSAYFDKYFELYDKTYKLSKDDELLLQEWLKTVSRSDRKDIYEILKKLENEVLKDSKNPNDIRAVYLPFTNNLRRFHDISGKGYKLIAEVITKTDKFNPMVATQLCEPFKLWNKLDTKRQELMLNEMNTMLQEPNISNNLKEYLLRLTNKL

Structure (SMILES)	inhibition
COc1ccc(-c2nnc(SCC(=O)Nc3cc(F)ccc3C)o2)cc1	-0.41% (inactive)
CCOC(=O)C(Cc1c[nH]c2ccccc12)NC(=O)c1ccco1 (stereo not given)	-3.49% (inactive)
Cc1ccc(-c2csc3ncn(CC(=O)N4CCOCC4)c(=O)c23)cc1C	16.1% (inactive)
Cn1cnnc1SCC(=O)Nc1ccc2nc(SCc3ccccc3F)sc2c1	-0.14% (inactive)
CC(CN1CCCCC1)OC(=O)C1c2ccccc2Oc2ccccc21 (stereo not given)	1.62% (inactive)
CCC(C(=O)Nc1ccncc1)c1ccccc1 (stereo not given)	2.45% (inactive)
COc1ccc(NC(=O)C(C)N2C(=O)c3ccccc3C2=O)cc1S(=O)(=O)N1CCOCC1 (stereo not given)	9.37% (inactive)
CCOC(=O)C1=C(O)/C(=C/c2ccccn2)SC1=Nc1ccc(Cl)cc1	-2.13% (inactive)
CCCCNC(=O)Cn1c(=O)oc2cc(S(=O)(=O)N3CC(C)CC(C)C3)ccc21 (stereo not given)	2.08% (inactive)
O=C(Nc1ccc2ncccc2c1)c1ccccc1Cl	16.8% (inactive)
Cn1cc(Br)c(C(=O)Nc2ncc(Br)s2)n1	3.9% (inactive)
COc1ccc(/C=C/C(=O)NC(=S)Nc2ccc(S(N)(=O)=O)cc2)cc1	9.42% (inactive)
CCNc1nc(Cl)nc(-c2cn(-c3ccccc3)c3ccccc23)n1	-7.96% (inactive)
CCOc1ccc(C2c3c(oc4ccccc4c3=O)C(=O)N2CCCN2CCOCC2)cc1 (stereo not given)	2.52% (inactive)
COc1ccccc1NC(=O)Nc1ccccc1N1CCOCC1	3.89% (inactive)
Cc1ccsc1/C=N/NC(=O)c1ccc([N+](=O)[O-])cc1	4% (inactive)
Cc1ccc(Cl)cc1NC(=O)c1cccc(OC(F)F)c1	5.73% (inactive)
CCOc1cc(/C=C2\SC(=S)N(Nc3ccccc3)C2=O)ccc1O	14.7% (inactive)
Cc1cc(N2CCCC2)c(C)cc1C=O	17.1% (inactive)
COc1ccc(-n2c(=S)[nH]c3cc(C(=O)NCc4ccco4)ccc3c2=O)cc1OC	7.75% (inactive) and 12.6% (inactive)
COc1ccc(NC(=S)N(CCc2c(C)[nH]c3ccccc23)Cc2ccco2)cc1	-1.5% (inactive)
N#C/C(=C\c1ccc(O)c(O)c1)S(=O)(=O)c1ccccc1	24.6% (active)
COc1ccccc1OCC(=O)N/N=C1\CCc2ccccc21	-5.88% (inactive)
Cc1cccc(OCC(=O)Nc2cc(S(=O)(=O)N3CCCCC3)ccc2N2CCN(C)CC2)c1	5.64% (inactive)

Structure (SMILES)	inhibition
Cc1cc(=O)oc2cc3c(cc12)OCCO3	9.01% (inactive)
COc1cc(NC(=O)c2ccc([N+](=O)[O-])o2)ccc1NC(=O)c1cccs1	4.73% (inactive)
Cc1cc(C)nc(SCC(=O)N/N=C/c2cccn2-c2ccc(O)cc2)n1	8.99% (inactive)
COc1cccc(/C=N/n2c(-c3cccs3)n[nH]c2=S)c1	4.5% (inactive)
Cc1ccc(SCC(=O)c2ccc[nH]2)cc1	2.44% (inactive)
CCc1nnc(NS(=O)(=O)c2ccc(NC(=S)NC(=O)c3ccc(F)cc3)cc2)s1	22.7% (inactive)
CN(C)c1ccc(NC(=O)Cn2c(=O)n(Cc3ccccc3)c(=O)c3ccccc32)cc1	10.9% (inactive)
Cc1c(Cc2ccccc2)c(=O)oc2cc(O)ccc12	22.2% (inactive)
COC(=O)CCC(=O)NNC(=O)Cc1ccccc1	1.14% (inactive)
CC(=O)c1cccc(NC(=O)c2cc(-n3cnnc3)ccc2Cl)c1	6.6% (inactive)
CC(C)S(=O)(=O)C1=NSC2=NC(=O)/C(=C\c3ccc(-c4cccc(C(=O)O)c4)o3)C(=N)N21	17.7% (inactive)
COCc1nnc(NC(=O)c2sc3ccccc3c2Cl)s1	17.9% (inactive)
O=C(CSc1nnc(CCc2nc3ccccc3[nH]2)n1-c1ccccc1)NCc1ccccc1	-1.21% (inactive)
CC1(C)Oc2ccc3ccc(=O)oc3c2-c2cnoc21	50.2% (inactive)
Cc1nnc2sc(-c3ccccn3)nn12	-1.47% (inactive)
Cn1c(SCc2nc(-c3ccccc3)no2)nnc1-c1cccs1	-3.32% (inactive)
Cc1c(C)c2cc(Cl)c(O)c(CN(C)C)c2oc1=O	14.8% (inactive)
O=C(Cc1ccccc1)NS(=O)(=O)c1ccc(N=NN2CCOCC2)cc1	12.9% (inactive)
COCCNC(=O)COc1ncnc2ccc(Br)cc12	0.71% (inactive)
Cn1nc(-c2ccc(Cl)cc2)cc1NC(=O)CCCC(=O)O	-1.87% (inactive)
O=C(/C=C/c1ccccc1Cl)N(Cc1ccccc1)C1CCS(=O)(=O)C1 (stereo not given)	0.49% (inactive)
Cc1c(N2C(=O)/C(=C/c3ccccc3)SC2=S)c(=O)n(-c2ccccc2)n1C	13.6% (inactive)
CC(C)(CC(=O)O)Cc1nc(-c2ccc(Cl)cc2)no1	-3.52% (inactive)
O=C(CCCN1C(=O)/C(=C\c2ccco2)SC1=S)Nc1ccc2ccccc2c1	11.9% (inactive)

Structure (SMILES)	inhibition
O=C(CSc1nnc(SCc2ccc(Cl)cc2)s1)N/N=C/c1ccccc1C(=O)O	2.73% (inactive)
COc1cc([N+](=O)[O-])ccc1-c1ccc(/C=N/NC(N)=O)o1	0.13% (inactive)
C=CCn1c(CNc2ccc(C)cc2)nnc1SCC(=O)N/N=C/c1ccc(O)cc1	14.4% (inactive)
c1ccc(OCc2nn3c(-c4ccco4)nnc3s2)cc1	-2.34% (inactive)
NNC(=O)Cn1nc2n(c1=O)-c1ccccc1SC2	-0.09% (inactive)
Cc1cc(C)n(-c2ccc(C(=O)OCC(=O)Nc3ccc(S(=O)(=O)N4CCOCC4)cc3)cc2)n1	-7.49% (inactive)
CC1C(c2ccccc2)N(C)C(c2ccccc2)CC1(O)c1ccccc1 (stereo not given)	16.7% (inactive)
O=C(N/N=C\c1ccc[nH]1)C1COc2ccccc2O1 (stereo not given)	9.36% (inactive)
COc1cc(/C=N/NC(=O)c2cccc(NC(=O)c3ccccc3Cl)c2)ccc1O	21.6% (inactive)
COc1ccc(/C=N/NC(=O)C(Cc2c[nH]c3ccccc23)NC(=O)OCC(C)C)cc1[N+](=O)[O-] (stereo not given)	3.34% (inactive)
CCCCN1CNC(=S)N(c2ccccc2OCC)C1	1.13% (inactive)
Cc1c(Cc2ccccc2)c(=O)oc2cc(OC(=O)c3ccccc3)ccc12	1.43% (inactive)
Nn1c(SCC(=O)Nc2cc(S(=O)(=O)N3CCOCC3)ccc2Cl)nnc1-c1cccnc1	6.37% (inactive)
CC(=O)CSc1nc(-c2cccs2)c(C#N)c(=O)[nH]1	7.78% (inactive)
Cc1ccc(S(=O)(=O)Nc2ccccc2C(=O)OC(C)C(=O)Nc2ccc3ccccc3c2)cc1[N+](=O)[O-] (stereo not given)	-0.95% (inactive)
CC1(C)NC(=O)N(CCCCOc2ccccc2[N+](=O)[O-])C1=O	1.49% (inactive)
Nc1c(C(=O)O)ccc2c1C(=O)c1ccccc1C2=O	4.92% (inactive)
O=C(CSc1nc2ccccc2nc1SCC(=O)N1CCOCC1)N1CCOCC1	6.36% (inactive)
O=c1cc(-c2ccccc2)c2cc(Cl)c(O)c(CN3CCOCC3)c2o1	5.98% (inactive)
O=c1c2ccccc2nc(-c2ccc(Cl)c(Cl)c2)n1O	0.17% (inactive)
COc1ccc(C2CC(=O)NC3=C2C(=O)CCC3)cc1Cl (stereo not given)	-1.4% (inactive)
COc1cccc(OC)c1OCCCOc1ccc(C)cc1Br	3.98% (inactive)
CCOC(=O)COc1ccc(/C=C/[N+](=O)[O-])c(OCC(=O)OCC)c1	1.07% (inactive)
c1coc(-c2nc3nc4ccccc4nc3n2CC2CCCO2)c1 (stereo not given)	26% (active)

Structure (SMILES)	inhibition
Cc1ccc(C(=O)NC(=S)NCC2CCCO2)cc1Br (stereo not given)	3.05% (inactive)
CCOc1ccccc1-n1c(SCC(=O)N(C(C)C)C(C)C)nnc1-c1cccnc1	5.81% (inactive)
CCCCC1(C)OC(=O)C(=Cc2ccc(-c3ccc(Cl)c(C(=O)O)c3)o2)C(=O)O1 (stereo not given)	9.08% (inactive)
COc1ccccc1NC1=NC(C)(C)N=C(N)N1	0.34% (inactive)
CCOc1cc(C)c(C(C)C)cc1S(=O)(=O)n1ccc(C)n1	-2.68% (inactive)
CCOc1cccc(OCCOCCn2cnc3ccccc3c2=O)c1	0.65% (inactive)
Cc1nc2cc(NC(=O)c3ccc(N4C(=O)CCC4=O)cc3)ccc2s1	-5.53% (inactive)
O=C(CN1CCOCC1)NNc1nc(-c2ccccc2)c2cc(Br)ccc2n1	20.7% (inactive)
CCOC(=O)N(CC)OC(=O)Nc1ccc(Cl)cc1	2.39% (inactive)
COc1ccc(C2c3ccc(O)cc3Oc3ncn(CCCO)c(=N)c32)cc1 (stereo not given)	8.86% (inactive)
O=C(CCCCl)OCc1cn(-c2ccc(Cl)cc2)nn1	8.74% (inactive)
COc1ccccc1-c1nn2c(C(F)(F)F)nnc2s1	4.63% (inactive)
CCC(=O)Oc1ccc2c(C)cc(=O)oc2c1C(=O)CC	1.59% (inactive)
CC1=NOC(=O)/C1=C/c1ccc(-c2ccc(Cl)cc2)o1	5.39% (inactive)
COC(=O)c1cc(=O)n(Cc2ccc3c(c2)OCO3)c(=Nc2ccc(F)cc2)s1	15.5% (inactive)
COc1ccc(Br)cc1/C=N/NC(=O)C(c1ccncc1)N1CCOCC1 (stereo not given)	-2.26% (inactive)
COc1ccc2c(CC(=O)NCC3CCC(C(=O)O)CC3)cc(=O)oc2c1 (stereo not given)	3.73% (inactive)
CCCn1c(N2CCN(C)CC2)nc2c1c(=O)[nH]c(=O)n2C	-4.63% (inactive)
O=C(Nc1nnc(SCc2ccccc2)s1)c1cccs1	-2.48% (inactive)
Cc1nc(N)nc(-c2ccccc2O)n1	7.96% (inactive)
COc1cccc(/C=C(/C#N)c2ccc(Cl)cc2)c1OCc1cccc(C(=O)O)c1	13.3% (inactive)
NC(=NCCc1c[nH]c2ccccc12)NC(=O)c1ccc(Cl)cc1	2.62% (inactive)
CSc1ncc(Cl)c(C(=O)Nc2cccc(C)c2)n1	6.29% (inactive)

— PubChem BioAssay AID1445 (SRMLSC, 2008)
